This is an account of results in PubChem BioAssay AID449739 (Vanderbilt High Throughput Screening Facility, 2010).

Out of some 100,000 compounds screened, about 4,200 (4.2%) were called active. What follows is part of a selection rich in actives, with near analogues and random picks from the rest. Unmarked numbers belong to inactive results.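 The calls were made as follows: active = single-dose well whose peak fluorescence ratio is a statistical outlier from its plate by either plate-standardised score or position-corrected B-score; inactive = the rest.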

The target of this test is Voltage-dependent T-type calcium channel subunit alpha-1H (Homo sapiens) (UniProt O95180). The experiment in a line: Cav3.2 calcium influx blockers – cell-based, Fluo-4 calcium fluorescence, FDSS, MLSMR library, primary screen (AID 449739). As to conditions: Cav3.2-expressing cells, at 10 µM, stronger effect = lower value.
Sequence of Voltage-dependent T-type calcium channel subunit alpha-1H (Homo sapiens) (O95180 whole entry, looked up): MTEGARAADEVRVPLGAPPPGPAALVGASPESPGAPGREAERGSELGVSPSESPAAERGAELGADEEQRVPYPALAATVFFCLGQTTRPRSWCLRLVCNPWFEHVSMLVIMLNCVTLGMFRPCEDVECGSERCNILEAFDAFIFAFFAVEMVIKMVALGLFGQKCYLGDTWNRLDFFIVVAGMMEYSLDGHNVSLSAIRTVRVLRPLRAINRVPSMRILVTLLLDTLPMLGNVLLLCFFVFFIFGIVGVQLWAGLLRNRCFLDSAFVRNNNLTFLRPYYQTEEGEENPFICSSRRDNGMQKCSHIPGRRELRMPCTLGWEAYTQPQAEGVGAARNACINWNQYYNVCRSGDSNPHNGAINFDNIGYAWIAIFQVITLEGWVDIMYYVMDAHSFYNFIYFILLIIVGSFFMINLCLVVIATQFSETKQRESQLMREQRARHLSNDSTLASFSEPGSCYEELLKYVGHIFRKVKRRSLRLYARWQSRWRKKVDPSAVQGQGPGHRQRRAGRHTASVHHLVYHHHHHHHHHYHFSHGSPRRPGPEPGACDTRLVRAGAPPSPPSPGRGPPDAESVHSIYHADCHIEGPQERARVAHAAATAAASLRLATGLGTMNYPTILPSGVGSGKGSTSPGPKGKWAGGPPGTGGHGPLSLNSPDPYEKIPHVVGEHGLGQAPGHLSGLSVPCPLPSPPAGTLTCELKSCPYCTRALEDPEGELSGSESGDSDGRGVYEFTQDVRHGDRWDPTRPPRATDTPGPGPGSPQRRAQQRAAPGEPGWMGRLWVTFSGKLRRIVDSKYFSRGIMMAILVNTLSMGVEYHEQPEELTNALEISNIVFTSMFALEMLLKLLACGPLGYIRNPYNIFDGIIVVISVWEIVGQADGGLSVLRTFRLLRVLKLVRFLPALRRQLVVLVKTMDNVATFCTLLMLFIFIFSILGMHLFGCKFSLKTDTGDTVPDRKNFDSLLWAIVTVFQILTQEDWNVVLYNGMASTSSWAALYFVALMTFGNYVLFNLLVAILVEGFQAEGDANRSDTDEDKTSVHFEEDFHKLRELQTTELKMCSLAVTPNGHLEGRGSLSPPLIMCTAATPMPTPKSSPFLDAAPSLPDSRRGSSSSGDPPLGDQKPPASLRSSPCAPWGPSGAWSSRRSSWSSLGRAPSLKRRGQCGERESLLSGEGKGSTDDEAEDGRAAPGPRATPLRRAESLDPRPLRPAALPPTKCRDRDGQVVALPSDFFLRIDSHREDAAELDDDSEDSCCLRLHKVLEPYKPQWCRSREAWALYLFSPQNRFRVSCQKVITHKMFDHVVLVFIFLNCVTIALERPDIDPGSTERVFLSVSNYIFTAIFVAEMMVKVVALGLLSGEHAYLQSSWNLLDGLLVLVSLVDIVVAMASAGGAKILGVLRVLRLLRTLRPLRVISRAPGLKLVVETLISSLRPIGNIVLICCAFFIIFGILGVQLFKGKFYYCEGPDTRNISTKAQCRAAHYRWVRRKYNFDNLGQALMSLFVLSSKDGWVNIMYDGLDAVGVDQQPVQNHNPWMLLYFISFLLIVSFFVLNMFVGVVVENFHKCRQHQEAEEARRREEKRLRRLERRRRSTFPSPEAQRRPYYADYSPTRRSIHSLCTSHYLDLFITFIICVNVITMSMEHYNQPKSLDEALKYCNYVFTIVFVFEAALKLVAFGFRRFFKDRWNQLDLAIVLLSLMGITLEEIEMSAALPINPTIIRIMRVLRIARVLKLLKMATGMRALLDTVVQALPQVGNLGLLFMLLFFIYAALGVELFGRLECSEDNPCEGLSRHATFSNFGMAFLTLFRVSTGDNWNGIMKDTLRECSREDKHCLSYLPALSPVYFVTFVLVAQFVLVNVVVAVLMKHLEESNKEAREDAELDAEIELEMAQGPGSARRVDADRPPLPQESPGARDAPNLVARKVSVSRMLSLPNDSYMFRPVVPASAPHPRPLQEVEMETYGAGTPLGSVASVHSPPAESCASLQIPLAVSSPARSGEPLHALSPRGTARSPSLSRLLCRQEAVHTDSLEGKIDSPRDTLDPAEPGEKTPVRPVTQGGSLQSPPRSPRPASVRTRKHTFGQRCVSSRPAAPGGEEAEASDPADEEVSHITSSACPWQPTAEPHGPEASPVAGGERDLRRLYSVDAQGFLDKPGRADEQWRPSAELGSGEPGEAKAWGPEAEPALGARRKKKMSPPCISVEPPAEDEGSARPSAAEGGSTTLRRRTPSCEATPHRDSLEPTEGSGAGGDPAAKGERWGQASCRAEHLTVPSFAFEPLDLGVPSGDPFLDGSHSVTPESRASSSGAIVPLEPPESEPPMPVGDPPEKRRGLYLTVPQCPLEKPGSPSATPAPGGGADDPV
With `CC(C)C(c1nnnn1C1CCCC1)N1CCN(c2ccccc2F)CC1` (stereo not drawn), the B-score is -2.85.

`O=C(NCc1cc(C(F)(F)F)cc(C(F)(F)F)c1)C1CC(c2cccc(F)c2)=NO1` (stereo not drawn): the B-score was -0.916. Regarding `O=C(NCN1CCN(CCO)CC1)c1cnccn1`, the B-score is 0.423. Regarding `COc1ccc(OC)c(C(=O)c2coc3ccc(OC)cc23)c1`, the B-score is -3.61 (active). The same measure for `CC(C)(C)[C@H]1C=C(C(=O)NCc2ccccc2)O[C@@H](OCc2ccc(CO)cc2)C1`: -0.683; for `O=C(c1cccc(F)c1)N1CCN(c2ccc([N+](=O)[O-])c(N3CCCCC3)c2)CC1`: -2.45; for `NC(=O)[C@H]1CC2(CC(c3cccc(NC(=O)[C@H]4CCC(=O)N4)c3)=NO2)CN1C(=O)c1ccccc1C(=O)c1ccccc1` (stereo partly drawn): -0.157. Consider `O=Cc1c(N2CCN(c3cccc(Cl)c3)CC2)nc2ccccn2c1=O`, for which the B-score is -1.81. Take `CNC(=O)CSc1nnc(CCc2ccccc2)n1-c1ccccc1`: the B-score was -0.00574. On to `C/C(=N\NS(=O)(=O)c1ccc(Br)cc1)c1cccs1`, for which the B-score is -5.02 (active). For the compound `CC1=C(C)C(=O)OC(C(C)C2CCC3C4CC=C5CC(OC6OC(COC7OC(CO)C(O)C(O)C7O)C(O)C(O)C6O)CC(O)C5(C)C4CCC23C)C1` (stereo not drawn), the B-score was -0.348. As to `COCCNC(=O)c1onc(CSc2cccc(C)c2)c1C(=O)O`, the B-score was 1.46.

For the compound `O=C(COC(=O)c1ccccc1NC(=O)c1ccco1)Nc1ccc2c(c1)OC(F)(F)O2`, the B-score was -1.68. The value for `Cc1nnc(NC(=O)CSc2nc(C3CCCCC3)nc3ccccc23)s1` was -0.12. The value for `CC(C)Oc1ccc(CCc2n[nH]c(=S)n2Cc2ccccc2)cc1` was -1.48; that for `O=C(Nc1ncc2c(n1)-c1ccccc1OC2)c1ccc(Cl)cc1` was -4.5 (active). The value for `CC1Cc2ccccc2N1C(=O)Cn1cnc2ccccc2c1=O` (stereo not drawn) was 0.0523. With `Cc1ccc(C(C(=O)NCc2ccco2)N(CC2CCCO2)C(=O)Cn2nnc3ccccc32)cc1` (stereo not drawn), the B-score is 0.195. As for `CCO[C@@H]1OC(C(=O)NC2CC2)=C[C@H](C)[C@H]1CCCO`, the B-score is 0.361.

In the case of `COc1ccc(N2CCN(C(c3cc4ccc(C)cc4[nH]c3=O)c3nnnn3C3CCCC3)CC2)cc1` (stereo not drawn), the B-score was -2.59. Turning to `CN1CCN(c2nc3c(c(=O)[nH]c(=O)n3C)n2Cc2cccc3ccccc23)CC1`, the B-score is 0.465. The value for `CC(C)N(C(=O)COC(=O)c1ccccc1C(=O)N1CCN(c2ccc(F)cc2)CC1)C(C)C` was 0.00273; that for `Nc1ccccc1SCc1cc([N+](=O)[O-])cc2c1OCOC2` was -4.25 (active); that for `Cc1cc(NC(=O)CCC(=O)N(CC(=O)NCC2CCCO2)c2ccccc2C)no1` (stereo not drawn) was 0.22. The value for `C=CCOC(=O)C1=C(C)NC(C)=C(C(=O)OCC=C)C1c1cccs1` was -3.25; that for `Nc1ccc(Nc2ccccc2)cc1` was 0.472; that for `Nc1c(-c2cccc(Cl)c2)cnn1-c1cccc([N+](=O)[O-])c1` was -4.85 (active). Take `COc1ccc(CC(=O)Nc2sc(Cc3ccccc3)c(C)c2C(N)=O)cc1`: the B-score is -0.493. In the case of `O=C(Nc1ccc(-c2csc(Nc3cccc(C(F)(F)F)c3)n2)cc1)c1cccc(C(F)(F)F)c1`, the B-score is 0.00365. The value for `Cc1cn(C)c(=O)n(C)c1=O` was 0.776.

For the compound `CCn1c(COc2ccc(OC)cc2)nnc1SCC(=O)Nc1cc(OC)ccc1OC`, the B-score was -0.694. For `O=C(c1ccc(-n2cnnn2)cc1)N1CCN(C(c2ccccc2)c2ccccc2)CC1`, the B-score is -4.29 (active). As to `CCCCC(=O)Nc1nc(C)c(-c2csc(Nc3ccc(Cl)cc3)n2)s1`, the B-score was 0.015. The same measure for `Cc1ccc(C(=O)NNC(=O)OC(C)(C)C)c(Cl)c1`: -0.27. The value for `COc1ccc(C(=O)NC(=S)NNC(=O)CCc2ccccc2)cc1` was -4.4 (active); that for `COc1ccccc1-c1nnc(SCC(=O)N2CC(C)CC(C)C2)o1` (stereo not drawn) was 0.0644. The value for `CC/C=C/C(=O)N1CC2(CC(c3cccc(NC(=O)CC)c3)=NO2)C[C@H]1C(N)=O` (stereo partly drawn) was 0.223; that for `CCn1c(O)c2ccc(C(=O)N=NC(=O)c3cccnc3)cc2c1O` was -0.0483.

For the compound `COc1ccc(N2CCN(C(=O)c3ccc4c(Cl)c5c(nc4c3)CCCC5)CC2)cc1`, the B-score is -0.0196. With `CC(C)n1cnc2c(Nc3cccc(Cl)c3)nc(N(CCO)CCCO)nc21`, the B-score was -0.405. As for `CC(=O)Nc1ccn(Cc2c(F)cccc2Cl)n1`, the B-score was -0.881. The value for `CC(C)(C)Oc1ccccc1Nc1nc(NCCO)nc(N2CCCC2)n1` was 0.107; that for `CCOC(=O)/C=C/c1ccc(C(F)(F)F)cc1S(=O)(=O)NC(C)(C)C` was 0.0548; that for `Cc1nn(C)c(Oc2ccc(Cl)cc2)c1C=O` was -0.0899. The value for `COc1ccc2oc(C)c(NC(C)=O)c2c1` was 0.131. With `O=C(CSCc1ccc([N+](=O)[O-])cc1)Nc1cccc(C(=O)Nc2ccccc2C(=O)O)c1`, the B-score is -1.32. The value for `CCOC(=O)c1ccc(N2C(=O)CC(N3CC(C)OC(C)C3)C2=O)cc1` (stereo not drawn) was 0.246. Turning to `Cc1cc(C)cc(N(CC(=O)NCC2CCCO2)S(=O)(=O)c2c(C)noc2C)c1` (stereo not drawn), the B-score was 0.883. In the case of `O=C(COC(=O)C12CC3CC(CC(C3)C1)C2)NCc1ccco1`, the B-score is -0.704. The value for `Cc1nc(-c2ccc(Cl)cc2)sc1C1(C)CC(c2ccccc2F)=NO1` (stereo not drawn) was 1.15. For `C/C=C(\C)C(=O)N1CC2(CC(c3cccc(NC(=O)CCCCC)c3)=NO2)C[C@@H]1C(N)=O` (stereo partly drawn), the B-score was -0.0964.

For `COC(=O)C1=C(C)Nc2ncnn2C1c1ccco1` (stereo not drawn), the B-score was -0.126. The value for `O=C(CN1CCCCCC1)N1c2ccccc2Sc2ccc(C(F)(F)F)cc21` was -4.47 (active); that for `COC(=O)CNC(=O)c1ccccc1[N+](=O)[O-]` was 2.22; that for `Cc1ccc(-c2noc(CCC(N)=O)n2)cc1` was 0.127. The same measure for `COc1ccc(C[C@H]2CN3C(=NC[C@H]3C)N2CCNC(=O)CCC2CCCCC2)cc1`: -0.267. The value for `CC(C)CC(=O)N/C(N)=N/c1nc2ccccc2s1` was -4.05 (active); that for `O=C(CSc1nnc(-c2cccs2)n1-c1ccccc1)NCc1ccco1` was 0.148. In the case of `CS(=O)(=O)N(CC(=O)Nc1ccc(Cl)c(Cl)c1)C1CCCCC1`, the B-score is -4.14 (active). Regarding `O=C(c1ccccc1)N1CCN(C(=O)N2CCCCC2)CC1`, the B-score was 1.15. The value for `CCCCc1nnc(NC(=O)CSc2nc(C)cc(=O)[nH]2)s1` was -0.0258; that for `COc1ccc(OC)c2sc(NC(=O)C3COc4ccccc4O3)nc12` (stereo not drawn) was -4.42 (active); that for `CCOC(=O)c1ccc(NC(=O)c2c(N)n(C)c(=O)[nH]c2=O)cc1` was -2. The same measure for `O=C(C1=C[C@H](c2coc3ccccc3c2=O)C[C@H](OCc2ccc(CO)cc2)O1)N1CCOCC1`: 0.0258. The same measure for `Cc1ccccc1NC(=O)CNc1ccccc1N1CCCCC1`: -8.5 (active); for `C=CCOC(=O)C1=C[C@H](c2ccc(Br)cc2)C[C@H](OCCCCO)O1`: -0.545; for `COc1ccc(C(=O)CN2C(=O)NC(C)(c3ccc(C)cc3)C2=O)cc1OC` (stereo not drawn): -0.586. As to `c1ccc(CSc2nnc(-c3ccco3)n2Cc2ccccc2)cc1`, the B-score is -4.26 (active). For `C=CCn1c(-c2ccc(Cl)cc2)ccc(C#N)c1=O`, the B-score was -1.56. The same measure for `O=C(NCC1CC1)c1onc(CSc2ccccc2)c1C(=O)NCC1CC1`: -1.14; for `CC(C)C(OC(=O)c1cccs1)C(=O)NC1CCCCC1` (stereo not drawn): -0.509; for `O=C(CSc1ncnc2c1cnn2CCc1ccccc1)Nc1ccc(F)cc1`: 0.0976. Turning to `Cc1ccccc1C(=O)N1CCC(C(=O)Nc2ccc(S(=O)(=O)N(C)C(C)C)cc2)CC1`, the B-score was 0.159. The value for `Cc1nn(-c2ccccn2)c2c1C(c1ccncc1)C1=C(CC(C)(C)CC1=O)N2` (stereo not drawn) was 0.727; that for `COC(=O)C(NC(=O)c1ccc(OC)cc1)(Nc1ncc(S(=O)(=O)c2ccc([N+](=O)[O-])cc2)s1)C(F)(F)F` (stereo not drawn) was -8.97 (active).

Consider `Cc1ccc(SCC2=NNC(=O)C2)cc1`, for which the B-score is -0.242. Consider `O=C(CSc1nnc(-c2cccnc2)n1CCc1ccccc1)NCc1ccccc1`, for which the B-score is 0.107. The value for `O=C(CN1CCN(C(=O)c2ccco2)CC1)Nc1ccc2c(c1)OCO2` was 0.902. With `CC(C)C[C@H](CO)Nc1nc(N(C)c2cccc(Cl)c2)c2ncn(C(C)C)c2n1`, the B-score was -3.33 (active). As for `Cc1cccc(NC(=O)CN2CCCN(S(=O)(=O)c3ccc(Br)s3)CC2)c1`, the B-score is -4.23 (active). As to `O=C(CCCCn1c(=O)[nH]c2ccccc2c1=O)NCc1ccc2c(c1)OCO2`, the B-score was -0.0333. The same measure for `N#Cc1ccc(-c2ccc(Cl)cc2)nc1Oc1ccc(F)cc1`: -0.421. The value for `O=C(Cc1ccc(-n2c(=O)c3sccc3n(Cc3ccc(F)cc3)c2=O)cc1)NCc1ccco1` was -0.875; that for `CSc1cc(C)n(-c2ccccc2C)c(=S)c1C(C)=O` was 0.0764; that for `O=c1c2ccccc2c(-c2ccc(F)cc2)nn1-c1ccc(C(F)(F)F)cc1` was 0.392.

For `CCOC(=O)CSc1ncc(-c2cccc(Cl)c2)cn1`, the B-score is 0.28. As to `CCOC(=O)C1=C(CNC2CCCCC2)NC(=O)NC1c1cc(C)ccc1C` (stereo not drawn), the B-score was -3.93 (active). For the compound `Cc1nn(C)cc1/C=N/NC(=O)c1sc2ccccc2c1Cl`, the B-score was 2.17.
